In PubChem BioAssay (NCI):
Compounds without any hit were thinned out: in the full panel of roughly 79,000, 15% have a hit. Unmarked numbers belong to inactive results. The source made the active and inactive calls. Cut-off read from the data, not from the text of the source: active = growth inhibition above about 70%; inactive = the rest.

Assay: NCI Yeast Anticancer Drug Screen. Data for the rad50 strain (AID 155);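 note: 0% = growth of vehicle-only cultures of the same strain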
Conditions: S. cerevisiae rad50 strain growth inhibition; at 50.0 µM; active compounds read high
Outline: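 DNA repair mutant yeast, compound exposure, growth read-out; inhibition is taken relative to vehicle.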

**Q.** Which growth inhibition does the source give for `O=C1C(CN2CCCCC2)CCC1CN1CCCCC1` (stereo not given) here?
**A.** The growth inhibition was 23.9%.

**Q.** Which growth inhibition does the source give for `CC1CC[N-]CC1.CC1CC[N-]CC1.[Cl][Pt+2][Cl]` here?
**A.** Its growth inhibition is -19.9%.

**Q.** For `COc1cc2c(c(OC)c1OC)-c1ccc(OC)c(=O)cc1C(NC(=O)CCCCCNc1ccc(N=[N+]=[N-])cc1[N+](=O)[O-])CC2` (stereo not given), which growth inhibition is on record?
**A.** The growth inhibition was 88.5% (active).

**Q.** Which growth inhibition does the source give for `C(=N\NC1=NCCCN1)/c1ccc2ccccc2c1` here?
**A.** Its growth inhibition is 4.45%.

**Q.** For `C[n+]1c(/C=C\c2ccc(O)cc2)cc(C(N)=O)c2ccccc21`, which growth inhibition is on record?
**A.** The growth inhibition was 19.2%.

**Q.** For `Cc1ncc(CN2CSC(CCO)C2C)c(N)n1` (stereo not given), which growth inhibition is on record?
**A.** Its growth inhibition is 32.6%.

**Q.** For `Nc1cc(Cl)c(N)c(Cl)c1`, which growth inhibition is on record?
**A.** Its growth inhibition is 1.8%.

**Q.** For `N#Cc1cccc(-c2ccc(-c3ccccc3)o2)c1`, which growth inhibition is on record?
**A.** Its growth inhibition is 31.6%.

**Q.** With `CC1CN=C(N(C(=O)Nc2ccc(Cl)c(Cl)c2)c2ccccc2)S1` (stereo not given) as the compound, how does the growth inhibition read?
**A.** Its growth inhibition is -47.3%.

**Q.** With `OCC1CC1c1ccccc1` (stereo not given) as the compound, how does the growth inhibition read?
**A.** The growth inhibition was -4.75%.

**Q.** For `CCN(CC)C1=C(C)S(=O)(=O)C1c1ccc(C)cc1` (stereo not given), which growth inhibition is on record?
**A.** Its growth inhibition is -9.1%.

**Q.** Which growth inhibition does the source give for `CN(C)c1ccc(C=Nc2cc(Cl)ccc2O)cc1` here?
**A.** Its growth inhibition is 38.9%.

**Q.** With `Oc1ccc(C=NCCN=Cc2ccc(O)cc2)cc1` as the compound, how does the growth inhibition read?
**A.** Its growth inhibition is 9.55%.

**Q.** For `CCCOC(=O)c1ccnc(C(=O)OCCC)c1`, which growth inhibition is on record?
**A.** The growth inhibition was 4.85%.

**Q.** For `CCn1c2ccc(C=O)cc2c2cc([N+](=O)[O-])ccc21`, which growth inhibition is on record?
**A.** The growth inhibition was 6.25%.

**Q.** For `c1ccc(C(N=NC(c2ccccc2)c2ccccc2)c2ccccc2)cc1`, which growth inhibition is on record?
**A.** Its growth inhibition is 4.4%.

**Q.** Which growth inhibition does the source give for `CC1(C)C(=O)/C=C\C(=O)C(C)(C)C(=O)/C=C\C(=O)C(C)(C)C2=CC=C(O2)C(C)(C)C(=O)/C=C\C1=O` here?
**A.** The growth inhibition was 14.9%.

**Q.** Which growth inhibition does the source give for `CNC1C(=O)C(C)C(O)(C(CC(C)C(O)/C=C/C=C/CNC(=O)C(C)(C)C(O)\C(C)=C/C=C\C=C\Cc2cnc(C)o2)OC)C12C(=O)OC2COC` (stereo not given) (tested in a mixture with another compound) here?
**A.** The growth inhibition was 2.6%.

**Q.** With `C=CCNC(=O)C(=O)NCC=C` as the compound, how does the growth inhibition read?
**A.** Its growth inhibition is 3.65%.

**Q.** For `O=C(Nc1ccccc1Cl)Nc1ccccc1Br`, which growth inhibition is on record?
**A.** The growth inhibition was 16.8%.

**Q.** With `CS(=O)(=O)Oc1ncc(Cl)cc1Cl` as the compound, how does the growth inhibition read?
**A.** Its growth inhibition is -15.4%.

**Q.** Which growth inhibition does the source give for `O=[N+]([O-])c1ccc(OCCCCCBr)c(Cl)c1` here?
**A.** The growth inhibition was -1.95%.

**Q.** Which growth inhibition does the source give for `COc1ccc(N/N=C2\CCOc3ccc(C)cc3C2=O)cc1` here?
**A.** Its growth inhibition is 53.6%.

**Q.** With `Cc1ccc(S(=O)(=O)Oc2nc3nc4ccccc4nc3nc2OS(=O)(=O)c2ccc(C)cc2)cc1` as the compound, how does the growth inhibition read?
**A.** Its growth inhibition is -3.5%.

**Q.** Which growth inhibition does the source give for `COc1ccn(C2OCCC(OC(C)=O)C2O)c(=O)n1` (stereo not given) here?
**A.** Its growth inhibition is -19.8%.

**Q.** Which growth inhibition does the source give for `Cc1ccc(O)c(O)c1` here?
**A.** The growth inhibition was 33.9%.

**Q.** Which growth inhibition does the source give for `CCc1ccc2[nH]nc(CCC(=O)O)c(=O)c2c1` here?
**A.** The growth inhibition was -1.5%.

**Q.** Which growth inhibition does the source give for `O=C1Nc2ccccc2C2=C3CCCCC3=NNC12` (stereo not given) here?
**A.** Its growth inhibition is 97.7% (active).

**Q.** For `O=Cc1cccc(OC(=O)Nc2ccccc2)c1`, which growth inhibition is on record?
**A.** The growth inhibition was 39%.

**Q.** Which growth inhibition does the source give for `CCCN=C(C(C)=O)N(C)C` here?
**A.** Its growth inhibition is -1.7%.

**Q.** For `CC1SC2(C(=O)Nc3ccccc32)N(c2ccc(Cl)cc2)C1=O` (stereo not given), which growth inhibition is on record?
**A.** Its growth inhibition is 21.6%.

**Q.** For `CC(C)C1CCC(C)(C=O)C1` (stereo not given), which growth inhibition is on record?
**A.** Its growth inhibition is -19.7%.

**Q.** With `Cc1cc2nc3n(c2cc1C)C(=O)c1cc2ccccc2cc1-3` as the compound, how does the growth inhibition read?
**A.** The growth inhibition was -8.55%.

**Q.** For `CC1=CC(C)(C)NC(=S)N1CCO`, which growth inhibition is on record?
**A.** The growth inhibition was 1.95%.

**Q.** For `Cc1cc2nc3c(=O)[nH]c(=O)nc-3n(CCOC(=O)CCC(=O)O)c2cc1C`, which growth inhibition is on record?
**A.** Its growth inhibition is -8.35%.

**Q.** With `O=c1c(Cl)cc(Cl)cn1S(=O)(=O)c1ccc([N+](=O)[O-])cc1` as the compound, how does the growth inhibition read?
**A.** The growth inhibition was 99.1% (active).

**Q.** With `COC(=O)C(=O)C1(C)CCc2c(ccc3ccc(OC)cc23)C1=O` (stereo not given) as the compound, how does the growth inhibition read?
**A.** The growth inhibition was -32.8%.

**Q.** For `COc1ccc(C(=O)/C=C/c2ccncc2)cc1OC`, which growth inhibition is on record?
**A.** Its growth inhibition is 41.8%.

**Q.** With `CC(C)CCCC(C)C1CCC2C3CCC4CC(O)C5(CC4(C)C3CCC12C)SCCS5` (stereo not given) as the compound, how does the growth inhibition read?
**A.** The growth inhibition was 41%.

**Q.** Which growth inhibition does the source give for `O=C(Oc1ccn(C2OC(CO)C(O)C2O)c(=O)c1)C12CC3CC(CC(C3)C1)C2` (stereo not given) here?
**A.** Its growth inhibition is 36.1%.
